{
  "source": "PubChem BioAssay (Tox21)",
  "note": "Inconclusive results are not listed. Calls of active or inactive are those of the source. Calls follow the shape of the dose curve; as a rule, active = well fitted cell-killing curve with a large enough effect in the repeat runs; inconclusive = weak or mixed curves, or effect the other way; inactive = flat fitted curve, though single readings scatter. % is scaled to controls: 0 for no effect and ±100 for the full control effect; potency is read from the fitted curve at half-maximal effect.",
  "data": [
    {"assay": "qHTS assay to identify small molecule antagonists of the retinoid acid receptor (RAR) signaling pathway - cell viability counter screen (AID 1159551); also: nearly all actives have a fitted effect of over 35% in size", "details": "C3RL4 cells viability, ATP luminescence (CellTiter-Glo), 6 h; series mostly up to 92.4 µM; activity change, negative = cytotoxicity: at the top concentration", "procedure,_shortened": "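Retinol-stimulated (1 uM final) C3RL4 cells, compound 6 h, 37 C; readout CellTiter-Glo luminescence (ATP) after 30 min RT incubation.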", "values": [
      {"smiles": "CCCCCCCCCCCCCCCS(=O)(=O)Oc1ccccc1", "activity change, negative = cytotoxicity": "-1.85% [at 42.5 µM] (inactive)"},
      {"smiles": "CCC1=C[C@@H]2CN(C1)Cc1c([nH]c3ccccc13)[C@@](C(=O)OC)(c1cc3c(cc1OC)N(C)[C@H]1[C@@](O)(C(=O)OC)[C@H](OC(C)=O)[C@]4(CC)C=CCN5CC[C@]31[C@@H]54)C2", "activity change, negative = cytotoxicity": "-3.94% [at 42.5 µM] (inactive)"},
      {"smiles": "NC(=NCCCCCCN=C(N)/N=C(\\N)Nc1ccc(Cl)cc1)/N=C(\\N)Nc1ccc(Cl)cc1", "activity change, negative = cytotoxicity": "-0.0964% [at 42.5 µM] (inactive)"},
      {"smiles": "CCN1/C(=C/C=C/c2sc3ccccc3[n+]2CC)Sc2ccccc21", "Potency": "14.6 µM (active)"},
      {"smiles": "O=C(Nc1cccc(Cl)c1)OCC#CCCl", "activity change, negative = cytotoxicity": "-0.279% (inactive)"},
      {"smiles": "COc1ccc(-c2ccc3cc(C(=O)O)ccc3c2)cc1C12CC3CC(CC(C3)C1)C2", "activity change, negative = cytotoxicity": "0.422% [at 42.5 µM] (inactive)"},
      {"smiles": "CCCN(CCC)C(=O)C(CCC(=O)OCCCN1CCN(CCOC(=O)Cc2c(C)n(C(=O)c3ccc(Cl)cc3)c3ccc(OC)cc23)CC1)NC(=O)c1ccccc1", "note": "(stereo not drawn)", "activity change, negative = cytotoxicity": "2.63% [at 42.5 µM] (inactive)"},
      {"smiles": "CCCCN(CCCC)c1ccc(C(=O)c2ccccc2C(=O)O)c(O)c1", "activity change, negative = cytotoxicity": "-3% (inactive)"},
      {"smiles": "Cc1cc(O)c(Cl)c(C)c1Cl", "activity change, negative = cytotoxicity": "-2.48% (inactive)"},
      {"smiles": "CCC(C)Nc1ccc(NC(C)CC)cc1", "note": "(stereo not drawn)", "Potency": "39.3 µM (active)"},
      {"smiles": "CN1CCC(Nc2ncc3ncnc(Nc4ccc(F)c(Cl)c4)c3n2)CC1", "activity change, negative = cytotoxicity": "-4.75% [at 42.5 µM] (inactive)"},
      {"smiles": "CCCCCCC[N+](CC)(CC)CCCCc1ccc(Cl)cc1", "activity change, negative = cytotoxicity": "-3.98% [at 42.5 µM] (inactive)"},
      {"smiles": "CCCCCCCCCCCCCC[P+](CCCC)(CCCC)CCCC", "note": "(tested in a mixture with another compound)", "Potency": "27.5 µM (active)"},
      {"smiles": "CCN(Cc1cccnc1)C(=O)c1cccc(Cl)c1[C@]1(C)C(=O)N(Cc2ccc(OC)cc2OC)c2ccc(Cl)cc21", "activity change, negative = cytotoxicity": "-2.18% (inactive)"},
      {"smiles": "Cc1ccc(O)c(C(C)(C)C)c1", "activity change, negative = cytotoxicity": "-7.69% (inactive)"},
      {"smiles": "NNc1nc(-c2ccccc2)cs1", "activity change, negative = cytotoxicity": "-7.03% (inactive)"},
      {"smiles": "CCOc1ccc2nc3cc(N)ccc3c(N)c2c1", "activity change, negative = cytotoxicity": "-1.93% [at 42.5 µM] (inactive)"},
      {"smiles": "CC(=O)S[C@@H]1CC2=CC(=O)CC[C@]2(C)[C@H]2CC[C@@]3(C)[C@@H](CC[C@@]34CCC(=O)O4)[C@H]12", "activity change, negative = cytotoxicity": "1.94% (inactive)"},
      {"smiles": "O=C(NOCC1CC1)c1ccc(F)c(F)c1Nc1ccc(I)cc1Cl", "activity change, negative = cytotoxicity": "-7.48% [at 42.5 µM] (inactive)"},
      {"smiles": "CNCc1cc(F)ccc1Oc1ccc(Cl)c(Cl)c1", "activity change, negative = cytotoxicity": "-9.57% (inactive)"},
      {"smiles": "OCc1c[nH]c2ccccc12", "activity change, negative = cytotoxicity": "2.03% (inactive)"},
      {"smiles": "Cn1cc(C(=O)[C@@H]2CCc3nc[nH]c3C2)c2ccccc21", "activity change, negative = cytotoxicity": "1.47% [at 42.5 µM] (inactive)"},
      {"smiles": "Nc1ccc2c3c(cccc13)-c1ccccc1-2", "activity change, negative = cytotoxicity": "-0.249% (inactive)"},
      {"smiles": "O=C(Nc1ccc(Oc2ccc(Cl)cc2)c(Cl)c1)c1cc(I)cc(I)c1O", "activity change, negative = cytotoxicity": "-2.34% [at 42.5 µM] (inactive)"},
      {"smiles": "Cc1cccc(CN2CCN(C(c3ccccc3)c3ccc(Cl)cc3)CC2)c1", "note": "(stereo not drawn)", "activity change, negative = cytotoxicity": "-6.17% [at 42.5 µM] (inactive)"},
      {"smiles": "CN(C)CCCOC1(Cc2ccccc2)CCCCCC1", "activity change, negative = cytotoxicity": "1.75% [at 42.5 µM] (inactive)"},
      {"smiles": "c1cc(C(c2ccc(OCC3CO3)cc2)c2ccc(OCC3CO3)cc2)ccc1OCC1CO1", "note": "(stereo not drawn)", "activity change, negative = cytotoxicity": "8.57% (inactive)"},
      {"smiles": "CCCCCCCCn1sc(Cl)c(Cl)c1=O", "Potency": "13.7 µM (active)"},
      {"smiles": "COc1cccc2c1C(=O)c1c(O)c3c(c(O)c1C2=O)C[C@@](O)(C(=O)CO)C[C@@H]3O[C@H]1C[C@H](N)[C@H](O[C@@H]2CCCCO2)[C@H](C)O1", "activity change, negative = cytotoxicity": "-7.72% [at 42.5 µM] (inactive)"},
      {"smiles": "CCCCCCCCS(=O)C(C)Cc1ccc2c(c1)OCO2", "note": "(stereo not drawn)", "activity change, negative = cytotoxicity": "-4.6% (inactive)"},
      {"smiles": "CCN(CC)CCCC(C)Nc1c2ccc(Cl)cc2nc2ccc(OC)cc12", "note": "(stereo not drawn)", "activity change, negative = cytotoxicity": "-3.02% [at 42.5 µM] (inactive)"},
      {"smiles": "Cc1c(C)c2c(c(C)c1OC(=O)CCC(=O)O)CC[C@@](C)(CCC[C@H](C)CCC[C@H](C)CCCC(C)C)O2", "activity change, negative = cytotoxicity": "-1.72% (inactive)"},
      {"smiles": "C[C@@H]1C[C@H]2[C@@H]3CCC4=CC(=O)C=C[C@]4(C)[C@@]3(Cl)[C@@H](O)C[C@]2(C)[C@@]1(OC(=O)c1ccco1)C(=O)CCl", "activity change, negative = cytotoxicity": "6.67% [at 42.5 µM] (inactive)"}
    ]}
  ]
}
